In the library only some 3.5% were active in any assay of this set; here they are far more common.
GPR151 activ: activators of human GPR151. Q8TDV0. PathHunter beta-arrestin GPR151 cells, luminescence. activation, % at 11.2 µM. 650,000 tested, 1% active; in the data active = activation above about 4.9%;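 note: 0% = median of compound wells and 100% = cells with positive control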
TEAD-YAP inh: TEAD-YAP interaction inhibition; HEK-TIYL cells, TEAD-Gal4/YAP UAS-luciferase luminescence; inhibition, % at 9.12 µM; 640,000 tested, 1.4% active; AID 1259422; in the data active = inhibition above about 32%;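 note: 0% = median of test compound wells and 100% = reference inhibitor wells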
MITF inh: inhibitors of human MITF. AlphaScreen MITF homodimerization, bead proximity signal. inhibition, % at 2.6 µM. 650,000 tested, 0.91% active; in the data active = inhibition above about 50%;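 note: 0% = vehicle wells with protein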
FBW7 act: human FBW7 E3 ligase activation, primary screen | normalized activity (activation), % at 26.1 µM | Q969H0 | AlphaScreen FBW7–phospho-cyclin E peptide binding, activator screen | 650,000 tested, 0.13% active; in the data active = normalized activity above about 1.9%;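 note: purified mutant Fbw7 with reduced substrate affinity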
Target sequence (Q969H0 whole entry, looked up): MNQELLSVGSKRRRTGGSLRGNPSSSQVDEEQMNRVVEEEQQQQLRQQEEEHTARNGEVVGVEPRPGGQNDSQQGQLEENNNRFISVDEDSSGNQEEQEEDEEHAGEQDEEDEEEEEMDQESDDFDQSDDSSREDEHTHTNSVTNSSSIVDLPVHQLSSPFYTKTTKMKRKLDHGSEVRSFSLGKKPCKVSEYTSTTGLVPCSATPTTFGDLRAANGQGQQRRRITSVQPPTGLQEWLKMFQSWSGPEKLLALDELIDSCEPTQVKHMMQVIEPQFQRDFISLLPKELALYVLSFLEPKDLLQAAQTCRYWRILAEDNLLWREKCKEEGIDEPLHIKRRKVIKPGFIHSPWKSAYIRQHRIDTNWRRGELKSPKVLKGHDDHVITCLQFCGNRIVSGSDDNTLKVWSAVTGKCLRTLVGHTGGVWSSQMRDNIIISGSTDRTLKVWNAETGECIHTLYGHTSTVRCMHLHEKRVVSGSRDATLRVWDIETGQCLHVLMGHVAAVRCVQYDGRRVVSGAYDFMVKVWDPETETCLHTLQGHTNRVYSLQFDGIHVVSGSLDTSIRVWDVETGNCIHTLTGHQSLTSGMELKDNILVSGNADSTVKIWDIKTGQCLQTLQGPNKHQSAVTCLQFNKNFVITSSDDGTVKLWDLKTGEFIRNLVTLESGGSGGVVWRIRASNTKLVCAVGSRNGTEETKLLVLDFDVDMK
The depositor's hits bear a star; x = not tested or not shown.

SMILES	GPR151 activ	TEAD-YAP inh	MITF inh	FBW7 act
COC(c1ccccc1)c1nnc(CCC(=O)N(CCO)Cc2ccccc2)o1 (centres undefined)	0	5	7	0
COc1ccccc1-c1nc2sc3c(c2c(=O)o1)CCCC3	3	68*	-3	0
CCCCOc1ccccc1NC(=O)C(C)C	-1	3	-6	0
CCOc1ccc2ccccc2c1C1NC(=O)N(C)C(C)=C1[N+](=O)[O-] (centres undefined)	-1	-9	19	1
O=C(Nc1ccccc1Cl)c1cc([N+](=O)[O-])ccc1Cl	2	36*	4	0
O=C(N/N=C/c1cccc(O)c1)c1n[nH]c2c1CCC2	-6	46*	11	0
COC(=O)C(=NNc1ccc2c(c1)OCCO2)C(=O)OC	-2	80*	-1	1
Cc1noc(C)c1CCC(=O)N1CCC[C@H](Cn2cc(C(=O)N3CCOCC3)nn2)C1	-1	-1	-1	1
Cc1nc2ccccc2n1CC1CCN(C(=O)Nc2ccccc2)CC1	1	-1	43	0
Cc1oc(-c2ccccc2Cl)nc1CS(=O)CC(=O)NCc1ccc2c(c1)OCO2 (centres undefined)	-1	10	18	3.9*
O=S(=O)(c1cccc(S(=O)(=O)N2CCc3ccccc32)c1)N1CCCC1	-1	43*	28	0
CC(=O)NC(c1cccc([N+](=O)[O-])c1)c1ccc2cccnc2c1O (centres undefined)	0	83*	74*	-2
Cc1c(NC(=O)c2cc(-c3ccccc3)nc3ccccc23)c(=O)n(-c2ccccc2)n1C	0	33*	-3	0
Oc1ccccc1-c1cc(-c2ccc(F)cc2)no1	-4	-22	7	0
Cc1cccc(N2CCN(C(=O)c3ccc(S(=O)(=O)c4ccc(F)cc4)c([N+](=O)[O-])c3)C(C)C2)c1 (centres undefined)	3	54*	14	0
Nc1ccc(O)c2c1C(=O)c1c(cccc1[N+](=O)[O-])C2=O	0	0	88*	-1
COC(=O)C(NS(C)(=O)=O)(c1ccc(N(C)C)cc1)C(F)(F)F (centres undefined)	0	12	0	0
Oc1c(C(c2ccccn2)N2CCN(c3ccccn3)CC2)ccc2cccnc12 (centres undefined)	-1	-4	83*	-2
CCOC(=O)c1oc2ccccc2c1Cn1c(Cl)nc2c1c(=O)n(C)c(=O)n2C	-1	-5	0	0
COc1cccc(C2C=C(c3ccc(C)cc3)Nc3nnnn32)c1 (centres undefined)	0	32*	4	0
CCOc1ccccc1NC(=O)c1c(NCc2cc(OC)c(OC)cc2OC)sc2c1CCC2	0	9	8	0
O=C(Cc1ccccc1)N1CCC(C(=O)N2CCN(c3ccccc3)CC2)CC1	-2	4	0	0
NS(=O)(=O)c1ccc(NC(=O)c2cc(-c3ccccc3)nc3ccccc23)cc1	-1	2	19	1.9*
Cc1cc(Nc2ccc(N3CCOCC3)cc2)nc(Nc2ccc(N3CCOCC3)cc2)n1	-2	5	33	0
CCCCNS(=O)(=O)c1ccc(OC)c(Cl)c1Cl	0	1	-8	0
SMILES	GPR151 activ	TEAD-YAP inh	MITF inh	FBW7 act
Cn1ccsc1=NC(=O)C1COc2ccccc2O1 (centres undefined)	-5	-17	5	0
COc1cc(Nc2nc(Nc3nc4ccccc4n3C)nc3c2ncn3-c2ccccc2)cc(OC)c1OC	2	42*	-10	0
Cc1ccc(C)c(OC2=NS(=O)(=O)c3cc([N+](=O)[O-])ccc32)c1	3	0	-3	0
Cc1ccn2cc(-c3ccccc3)nc2c1	-8	77*	0	1
Cc1cnc(Nc2nc3ccccc3n2C)nc1Nc1ccc2c(c1)OCO2	0	32*	4	0
COc1cc(NC(=O)c2cccc(-n3ncc4cc(Nc5ccccc5F)ccc43)c2)cc(OC)c1OC	0	33*	-6	0
CCCOC(=O)C1=C(C)NC2=C(C(=O)CC(c3ccc(OC)c(OC)c3)C2)C1c1cccc(Br)c1 (centres undefined)	0	38*	-3	0
Cc1ccc(OCC(=O)Nc2nccs2)c(Br)c1	-9	98*	0	0
COc1ccc(Nc2ccnc3c(-c4ccc(N)cc4)cnn23)cn1	0	37*	17	0
CC[N+]1=C(C)C(C)(C)c2cc(C)ccc21	0	50*	16	0
CCOc1ccc(S(=O)(=O)Nc2cc3c(C(=O)OC)c(C)oc3c3ccccc23)cc1	2	63*	-2	0
COc1cc(C2C(C#N)=C(N)N(c3cccc(C(F)(F)F)c3)C3=C2C(=O)CCC3)cc(OC)c1OC (centres undefined)	2	5	1	0
Nc1cccc(-c2nc(NCCc3ccc(O)cc3)c3ncn(-c4ccccc4)c3n2)c1	-1	38*	0	0
Cc1c(Cl)cccc1NC(=O)CSC1=C(C#N)C(c2ccco2)C2=C(CCCC2=O)N1 (centres undefined)	1	38*	49	0
COc1cc2nc(Nc3cccc(N(C)C)c3)nc(Nc3ccc(N4CCOCC4)cc3)c2cc1OC	0	5	14	0
O=C1C(=O)N(CCN2CCOCC2)C(c2ccc(F)cc2)/C1=C(\O)c1ccc(F)cc1 (centres undefined)	0	-4	-1	0
O=C(NCc1ccccc1Cl)c1nnc(-c2ccncc2)o1	1	0	-3	-1
COc1ccc(N(C)C2=NS(=O)(=O)c3ccccc32)cc1	0	45*	4	0
CN(C1CCS(=O)(=O)C1)S(=O)(=O)c1cccc([N+](=O)[O-])c1 (centres undefined)	-1	-3	5	0
COc1ccc(NS(=O)(=O)c2c[nH]c3ccc([N+](=O)[O-])cc23)cc1OC	1	-3	4	0
COc1cccc(S(=O)(=O)Nc2ccc3c(c2)OCCO3)c1	0	33*	1	0
Nc1cc(OC(=O)c2ccccc2)nn1S(=O)(=O)c1ccc(Cl)cc1	0	6	-11	0
CC(C)(C)c1ccc(OCC(=O)c2ccc(O)cc2O)cc1	-3	96*	-6	0
CC(C)(C)C(=O)COC(=O)CCc1nc2ccccc2s1	1	-5	-4	0
Brc1ccc(-c2cn3c4ccccc4nc3n2CCCNC2CCCCC2)cc1	0	4	-1	6.2*
SMILES	GPR151 activ	TEAD-YAP inh	MITF inh	FBW7 act
COc1ccc(C(CC(=O)NCc2ccccn2)N2Cc3ccccc3C2=O)cc1OC (centres undefined)	2	-6	1	-1
COc1ccccc1C(=O)NCCn1cc(SCC(=O)Nc2ccc(Br)cc2)c2ccccc21	0	5	8	2.0*
O=C1N[C@@H](Cc2ccc(Cl)cc2)C(=O)N2C[C@@H](NCc3nc(-c4ccccc4)cs3)C[C@@H]12	-1	-8	9	0
Brc1ccc(-c2cn3c4ccccc4nc3n2CCCN2CCCCC2)cc1	-2	-2	7	2.2*
CN(C)c1ccc(/C=C2\N=C(c3ccccc3F)N(c3ccc(Br)cc3)C2=O)cc1	-1	-5	0	0
O=S1(=O)c2cccc3cccc(c23)N1Cc1cccc(Br)c1	-1	-8	-6	0
CC(C)(C)c1ccc(C2C(C#N)=C(N)N(c3sc4c(c3C#N)CCCCC4)C3=C2C(=O)CCC3)s1 (centres undefined)	1	-9	12	1
COCCn1c(C)cc(C(=O)CSc2nnc3ccccn23)c1C	-6	55*	-6	0
N[C@@H]1CC[C@@H](C(=O)Nc2cccc3cnccc23)C1	1	4	7	0
CCc1ccc(C2CC(c3cccc(OC)c3OC)n3nnnc3N2)cc1 (centres undefined)	-1	10	14	0

Screens (PubChem)
